Inconclusive results are not listed. A call without a number means that no potency is given here. Values without a mark were called inactive. Active and inactive are the calls of the source. Unless noted, calls come from the whole dose curve; as a rule, active = well fitted curve in the direction sought with a large enough effect in the repeat runs; inconclusive = weak or mixed curves; inactive = no such curve, though single readings can be large; an effect the other way counts as inactive or inconclusive.
How the values were obtained:
[1] = qHTS assay to identify aromatase inhibitors - cell viability counter screen (AID 743084);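 note: cells stimulated with testosterone during compound exposure; nearly all actives have a fitted effect of over 55% in size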
[2] = molecular target: Aryl hydrocarbon receptor (Homo sapiens) (UniProt P35869); test: qHTS assay to identify small molecule that activate the aryl hydrocarbon receptor (AhR) signaling pathway (AID 743085); note: nearly all actives have a fitted effect of over 15% in size; note: potency is the fitted concentration of half-maximal effect;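 for activation: HG2L7.5c1 human HepG2 liver cells with stably integrated DRE-driven firefly reporter; series mostly up to about 70 µM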
Sequence of Aryl hydrocarbon receptor (Homo sapiens) (P35869 whole entry, looked up): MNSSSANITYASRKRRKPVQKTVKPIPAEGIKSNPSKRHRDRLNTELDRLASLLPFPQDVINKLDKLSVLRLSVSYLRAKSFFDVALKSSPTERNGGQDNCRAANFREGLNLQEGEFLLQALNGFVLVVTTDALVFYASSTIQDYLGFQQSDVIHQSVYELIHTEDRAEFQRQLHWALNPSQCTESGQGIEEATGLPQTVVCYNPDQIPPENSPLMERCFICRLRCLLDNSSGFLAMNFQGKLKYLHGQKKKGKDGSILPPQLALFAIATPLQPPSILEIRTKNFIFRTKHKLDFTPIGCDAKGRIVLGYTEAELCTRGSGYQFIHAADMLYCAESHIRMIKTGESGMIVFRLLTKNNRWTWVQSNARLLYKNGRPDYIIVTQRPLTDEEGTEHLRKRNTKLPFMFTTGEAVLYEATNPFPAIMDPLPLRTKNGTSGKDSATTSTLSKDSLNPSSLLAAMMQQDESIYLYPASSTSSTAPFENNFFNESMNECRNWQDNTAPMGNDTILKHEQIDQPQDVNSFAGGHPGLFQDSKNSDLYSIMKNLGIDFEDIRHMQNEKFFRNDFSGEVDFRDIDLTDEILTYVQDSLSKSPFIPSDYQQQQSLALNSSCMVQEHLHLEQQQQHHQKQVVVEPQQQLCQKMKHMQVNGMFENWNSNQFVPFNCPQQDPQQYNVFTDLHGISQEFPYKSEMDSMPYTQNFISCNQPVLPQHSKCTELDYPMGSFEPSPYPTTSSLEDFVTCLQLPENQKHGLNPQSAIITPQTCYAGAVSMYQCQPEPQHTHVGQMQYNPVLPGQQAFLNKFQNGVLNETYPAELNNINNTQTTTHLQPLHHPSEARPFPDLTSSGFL
How it was run: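 AhR agonist activity is inferred from enhanced light output of a DRE-controlled firefly luciferase reporter in HepG2 cells, measured with ONE-Glo following 24 h treatment at 37C.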

[3] = qHTS assay to identify small molecule that activate the aryl hydrocarbon receptor (AhR) signaling pathway - cell viability counter screen (AID 743086);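 note: HepG2 liver cells carrying the AhR DRE luciferase reporter; series mostly up to about 70 µM; nearly all actives have a fitted effect of over 45% in size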
How it was run: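 HepG2-AhR-luc (HG2L7.5c1) cells, 4000/well, treated 24 h at 37 C with compound; viability measured as CellTiter-Fluor fluorescence after 30 min in the same wells as the luciferase read.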

[4] = molecular target: Peroxisome proliferator-activated receptor gamma (Homo sapiens) (UniProt P37231); test: qHTS assay to identify small molecule antagonists of the peroxisome proliferator-activated receptor gamma (PPARg) signaling pathway (AID 743191; calls by dose curve; note: series mostly up to about 63 µM; nearly all actives have a fitted effect of over 30% in size)
Sequence of Peroxisome proliferator-activated receptor gamma (Homo sapiens) (P37231 whole entry, looked up): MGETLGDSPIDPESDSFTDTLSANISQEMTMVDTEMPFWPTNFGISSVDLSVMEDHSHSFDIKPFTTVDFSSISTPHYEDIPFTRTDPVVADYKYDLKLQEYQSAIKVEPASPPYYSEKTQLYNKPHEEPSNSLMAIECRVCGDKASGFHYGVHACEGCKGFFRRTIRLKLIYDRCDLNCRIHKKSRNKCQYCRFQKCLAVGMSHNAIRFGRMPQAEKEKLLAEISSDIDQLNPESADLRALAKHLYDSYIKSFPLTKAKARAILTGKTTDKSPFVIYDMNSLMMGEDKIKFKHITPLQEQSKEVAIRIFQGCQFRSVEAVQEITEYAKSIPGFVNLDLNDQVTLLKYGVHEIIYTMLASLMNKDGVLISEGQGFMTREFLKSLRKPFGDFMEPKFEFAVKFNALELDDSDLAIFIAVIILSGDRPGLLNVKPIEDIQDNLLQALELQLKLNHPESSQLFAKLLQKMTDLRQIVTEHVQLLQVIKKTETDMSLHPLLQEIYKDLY
How it was run: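 GeneBLAzer PPARg UAS-bla HEK293H cells, 5 h post-plating, exposed to compounds 17 h at 37C. LiveBLAzer B/G FRET substrate added for 1 h at room temperature; beta-lactamase reporter read by fluorescence intensity.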

[5] = qHTS assay to identify small molecule antagonists of the peroxisome proliferator-activated receptor gamma (PPARg) signaling pathway - cell viability counter screen (AID 743194); details: Potency: co-treated with 50 nM rosiglitazone; note: nearly all actives have a fitted effect of over 55% in size; note: potency is the fitted concentration of half-maximal effect
How it was run: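 Cytotoxicity counter screen in PPARg-bla HEK293H cells, same wells as reporter assay. Compounds plus 50 nM rosiglitazone (final) for 17 h at 37 C, then viability read by CellTiter-Glo luminescence.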

[6] = qHTS assay for small molecule activators of the heat shock response signaling pathway - cell viability counter screen (AID 743209); note: nearly all actives have a fitted effect of over 50% in size; note: potency is the fitted concentration of half-maximal effect
How it was run: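 HSE-bla HeLa; 1500 cells/well; overnight 37 C, 5% CO2; compound 5 h 37 C; LiveBLAzer B/G substrate 2.5 h RT; CellTiter-Glo 30 min RT; luminescence.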

[7] = qHTS assay for small molecule activators of the heat shock response signaling pathway (AID 743210; active = well fitted activation curve with a large enough effect in the signal ratio in the repeat runs, with a control signal flat, not every such curve was filed as active; the % refers to the signal ratio;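 note: HeLa cells with beta-lactamase reporter driven by heat shock elements; series mostly up to about 63 µM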)
How it was run: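 Beta-lactamase reporter read-out: FRET substrate fluorescence after 2.5 h at RT, following 5 h compound treatment at 37 C of HeLa cells carrying HSE-driven bla reporter; quantitative HTS format.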

[8] = qHTS assay to identify small molecule agonists of the peroxisome proliferator-activated receptor delta (PPARd) signaling pathway - cell viability counter screen (AID 743211); note: nearly all actives have a fitted effect of over 55% in size; note: potency is the fitted concentration of half-maximal effect
How it was run: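 qHTS cell viability: PPARd-bla HEK293H; 17 h cpd, 37C; CellTiter-Glo, luminescence at 30 min RT.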

[9] = molecular target: Peroxisome proliferator-activated receptor delta (Homo sapiens) (UniProt Q03181); test: qHTS assay to identify small molecule agonists of the peroxisome proliferator-activated receptor delta (PPARd) signaling pathway (AID 743212; calls by dose curve)
Sequence of Peroxisome proliferator-activated receptor delta (Homo sapiens) (Q03181 whole entry, looked up): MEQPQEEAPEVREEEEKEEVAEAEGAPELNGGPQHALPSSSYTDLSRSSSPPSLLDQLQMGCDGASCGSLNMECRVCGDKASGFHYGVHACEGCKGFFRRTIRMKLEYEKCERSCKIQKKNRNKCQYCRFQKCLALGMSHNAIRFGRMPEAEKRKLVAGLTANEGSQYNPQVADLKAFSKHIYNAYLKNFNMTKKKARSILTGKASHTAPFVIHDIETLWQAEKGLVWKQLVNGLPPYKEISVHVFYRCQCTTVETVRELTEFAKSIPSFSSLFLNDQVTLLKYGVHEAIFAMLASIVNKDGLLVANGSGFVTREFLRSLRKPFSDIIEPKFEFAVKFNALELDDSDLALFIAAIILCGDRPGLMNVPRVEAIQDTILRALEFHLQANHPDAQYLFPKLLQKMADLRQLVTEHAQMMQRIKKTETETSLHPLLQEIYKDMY
How it was run: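 Read-out: beta-lactamase FRET fluorescence after 2 h room-temperature incubation with LiveBLAzer B/G substrate. Cells were HEK293H carrying a UAS-bla reporter for PPARd, treated at 37 C with DMSO-dissolved compounds.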

[10] = qHTS assay to identify small molecule agonists of the farnesoid-X-receptor (FXR) signaling pathway - cell viability counter screen (AID 743218); note: nearly all actives have a fitted effect of over 45% in size; note: potency is the fitted concentration of half-maximal effect
How it was run: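 Luminescence from CellTiter-Glo, read after 30 min at RT, reports viability of GeneBLAzer FXR-UAS-bla HEK 293T cells treated 16 h with compounds in the wells used for the beta-lactamase reporter.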

[11] = qHTS assay to identify small molecule antagonists of the farnesoid-X-receptor (FXR) signaling pathway - cell viability counter screen (AID 743221; active = well fitted cell-killing curve with a large enough effect in the repeat runs, not every such curve was filed as active; note: nearly all actives have a fitted effect of over 50% in size; note: potency is the fitted concentration of half-maximal effect)
How it was run: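 After a 5 h settling period, FXR-bla HEK 293T cells receive compound and chenodeoxycholic acid (50 uM final) and incubate 16 h at 37 C; CellTiter-Glo luminescence, read after 30 min at room temperature, reports cell viability.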

[12] = molecular target: Vitamin D3 receptor (Homo sapiens) (UniProt P11473); test: qHTS assay to identify small molecule agonists of the vitamin D receptor (VDR) signaling pathway (AID 743222; calls by dose curve)
Sequence of Vitamin D3 receptor (Homo sapiens) (P11473 whole entry, looked up): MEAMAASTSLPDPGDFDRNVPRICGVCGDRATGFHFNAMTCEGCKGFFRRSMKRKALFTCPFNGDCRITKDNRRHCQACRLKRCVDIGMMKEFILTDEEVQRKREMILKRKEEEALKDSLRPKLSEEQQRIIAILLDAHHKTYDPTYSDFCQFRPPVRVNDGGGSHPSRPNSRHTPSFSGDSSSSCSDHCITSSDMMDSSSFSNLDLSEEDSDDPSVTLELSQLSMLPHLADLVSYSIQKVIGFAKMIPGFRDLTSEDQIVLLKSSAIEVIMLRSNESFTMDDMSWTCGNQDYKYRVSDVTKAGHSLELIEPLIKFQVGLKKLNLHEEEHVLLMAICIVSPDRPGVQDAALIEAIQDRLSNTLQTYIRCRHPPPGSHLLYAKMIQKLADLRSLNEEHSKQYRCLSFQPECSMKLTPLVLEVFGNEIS
How it was run: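 Beta-lactamase reporter readout (LiveBLAzer B/G FRET, 2 h RT) in VDR-bla cells after 16 h compound treatment at 37C, 5% CO2; cells pre-incubated 4 h before pin transfer of DMSO solutions.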

[13] = molecular target: Peroxisome proliferator-activated receptor gamma (Homo sapiens) (UniProt P37231); test: qHTS assay to identify small molecule agonists of the peroxisome proliferator-activated receptor gamma (PPARg) signaling pathway (AID 743094; active = well fitted activation curve with a large enough effect in the signal ratio in the repeat runs, not every such curve was filed as active; the % refers to the signal ratio)
How it was run: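 HEK293H PPARg-bla cells, 5 h settle at 37C/5% CO2; compound (DMSO) 17 h, 37C; B/G FRET substrate 1 h RT; fluorescence intensity read-out. qHTS format.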

[14] = qHTS assay for small molecule agonists of the antioxidant response element (ARE) signaling pathway (AID 743202; active = well fitted activation curve with a large enough effect in the signal ratio in the repeat runs, not every such curve was filed as active; the % refers to the signal ratio; note: potency is the fitted concentration of half-maximal effect)
How it was run: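 HepG2 ARE-bla reporter line, 2,000 cells/well; 5 h preincubation 37 C/5% CO2; compound (DMSO) 16 h 37 C; B/G FRET substrate 2 h RT; fluorescence intensity.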

[15] = qHTS assay for small molecule agonists of the antioxidant response element (ARE) signaling pathway - cell viability counter screen (AID 743203; calls by dose curve; note: nearly all actives have a fitted effect of over 55% in size; note: potency is the fitted concentration of half-maximal effect)
How it was run: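 Luminescence read-out (CellTiter-Glo, 30 min at room temperature) measured cell viability in the same wells as the ARE beta-lactamase reporter. HepG2 ARE-bla cells were treated with compounds for 16 hrs at 37C/5% CO2.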

[16] = molecular target: Peroxisome proliferator-activated receptor delta (Homo sapiens) (UniProt Q03181); test: qHTS assay to identify small molecule antagonists of the peroxisome proliferator-activated receptor delta (PPARd) signaling pathway (AID 743215; active = well fitted inhibition curve with a large enough effect in the signal ratio in the repeat runs, not every such curve was filed as active; the % refers to the signal ratio;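 note: cells stimulated with agonist L165041 at 300 nM final during compound exposure; series mostly up to about 62 µM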)
How it was run: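 HEK293H GeneBLAzer PPARd UAS-bla reporter cells; cpd + L165041 300 nM final, 17 h 37 C; LiveBLAzer B/G FRET substrate 2 h RT; fluorescence intensity read-out. Antagonist mode.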

[17] = molecular target: Vitamin D3 receptor (Homo sapiens) (UniProt P11473); test: qHTS assay to identify small molecule antagonists of the vitamin D receptor (VDR) signaling pathway (AID 743223; active = well fitted inhibition curve with a large enough effect in the signal ratio in the repeat runs, not every such curve was filed as active; the % refers to the signal ratio)
How it was run: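 Reporter line VDR-bla; stimulus 1alpha,25-(OH)2 vitamin D3, 3 nM final; compound co-addition, 16 h 37C/5% CO2; LiveBLAzer B/G substrate 2 h RT; fluorescence intensity.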

[18] = qHTS assay to identify small molecule antagonists of the peroxisome proliferator-activated receptor delta (PPARd) signaling pathway - cell viability counter screen (AID 743213); note: nearly all actives have a fitted effect of over 50% in size
How it was run: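 In this counter screen, HEK293H cells carrying a UAS-beta-lactamase reporter are co-treated with test compounds and 300 nM L165041 (final) for 17 h at 37 C; cell viability is quantified by CellTiter-Glo luminescence.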

[19] = molecular target: Bile acid receptor (Homo sapiens) (UniProt Q96RI1); test: qHTS assay to identify small molecule antagonists of the farnesoid-X-receptor (FXR) signaling pathway (AID 743217; active = well fitted inhibition curve with a large enough effect in the signal ratio in the repeat runs, not every such curve was filed as active; the % refers to the signal ratio)
Sequence of Bile acid receptor (Homo sapiens) (Q96RI1 whole entry, looked up): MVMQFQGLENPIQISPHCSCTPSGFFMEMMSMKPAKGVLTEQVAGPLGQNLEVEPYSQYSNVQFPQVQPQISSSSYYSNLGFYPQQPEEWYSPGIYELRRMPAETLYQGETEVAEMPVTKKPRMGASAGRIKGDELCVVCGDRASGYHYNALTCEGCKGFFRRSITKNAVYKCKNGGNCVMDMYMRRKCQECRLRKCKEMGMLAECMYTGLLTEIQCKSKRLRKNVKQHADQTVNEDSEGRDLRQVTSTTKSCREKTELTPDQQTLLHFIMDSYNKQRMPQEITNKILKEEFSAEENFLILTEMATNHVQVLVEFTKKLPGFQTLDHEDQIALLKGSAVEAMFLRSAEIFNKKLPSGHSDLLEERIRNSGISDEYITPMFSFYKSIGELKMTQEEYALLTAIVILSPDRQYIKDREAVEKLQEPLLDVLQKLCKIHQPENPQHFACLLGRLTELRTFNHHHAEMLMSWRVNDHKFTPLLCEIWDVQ
How it was run: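 Read-out: beta-lactamase FRET fluorescence (LiveBLAzer B/G substrate, 2 h, room temperature) in GeneBLAzer FXR-UAS-bla HEK 293T cells. Compounds were co-dosed with 50 uM chenodeoxycholic acid (final) and incubated 16 h at 37 °C.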

[20] = molecular target: Bile acid receptor (Homo sapiens) (UniProt Q96RI1); test: qHTS assay to identify small molecule agonists of the farnesoid-X-receptor (FXR) signaling pathway (AID 743220; active = well fitted activation curve with a large enough effect in the signal ratio in the repeat runs, not every such curve was filed as active; the % refers to the signal ratio)
How it was run: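 FXR-UAS-bla HEK 293T cells carrying a UAS-driven beta-lactamase reporter were plated for 5 h at 37C/5% CO2, then exposed to DMSO-dissolved Tox21 10K compounds for 16 h at 37C. A LiveBLAzer B/G FRET substrate was loaded for 2 h at room temperature before fluorescence reading.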

Compound | Potency [1] | Potency [2] | Potency [3] | Potency [4] | Potency [5] | Potency [6] | outcome [7] | Potency [8] | outcome [9] | Potency [10] | Potency [11] | outcome [12] | Potency [13] | Potency [14] | Potency [15] | Potency [16] | outcome [17] | Potency [18] | Potency [19] | outcome [20]
CCOC(=O)[C@]1(c2ccccc2)Oc2ccccc2[C@@H]1N | inactive | inactive | inactive | inactive | inactive | inactive | inactive | 54.9 µM (active) | inactive | inactive | inactive | inactive | – | – | – | – | – | – | – | –
Nc1nc(=S)[nH][nH]1 | inactive | inactive | inactive | – | inactive | inactive | inactive | inactive | inactive | inactive | – | inactive | inactive | inactive | inactive | inactive | inactive | – | – | –
NS(=O)(=O)C(F)(F)C(F)(F)C(F)(F)C(F)(F)C(F)(F)C(F)(F)C(F)(F)C(F)(F)F | inactive | inactive | inactive | – | 43.6 µM (active) | 49 µM (active) | – | – | – | 54.9 µM (active) | 27.5 µM (active) | – | inactive | – | 68.6 µM (active) | – | – | – | – | –
O=NN1CCCCCC1 | inactive | inactive | inactive | – | inactive | inactive | inactive | inactive | – | inactive | – | inactive | inactive | – | inactive | – | inactive | inactive | inactive | inactive
CC(=O)[C@H]1CC[C@H]2[C@@H]3CC[C@H]4C[C@](C)(O)CC[C@]4(C)[C@H]3CC[C@]12C | inactive | inactive | inactive | – | inactive | inactive | inactive | inactive | inactive | inactive | inactive | – | inactive | – | inactive | inactive | – | – | – | –
CN(C)c1ccc(N(C)C)cc1 | inactive | 61.3 µM (active) | inactive | – | inactive | inactive | inactive | – | – | inactive | – | – | inactive | – | inactive | – | – | inactive | inactive | inactive
CCOP(O)OCC | inactive | inactive | inactive | – | inactive | inactive | inactive | inactive | inactive | inactive | – | inactive | inactive | – | inactive | inactive | inactive | – | – | –
Clc1ccc(C(OCCN2CCCCC2)c2ccccc2)cc1 (configuration not stated) | inactive | inactive | inactive | inactive | inactive | – | inactive | – | – | – | – | inactive | – | – | – | – | inactive | – | – | –
CCOP(=O)(OCC)SCCSCC | inactive | inactive | inactive | inactive | inactive | inactive | inactive | inactive | – | inactive | inactive | inactive | – | – | inactive | – | inactive | – | – | –
Brc1ccc(Oc2ccccc2)cc1 | inactive | inactive | inactive | – | – | inactive | inactive | inactive | inactive | inactive | inactive | inactive | inactive | – | inactive | inactive | inactive | inactive | – | –
CCOP(=S)(OCC)SCSCC | inactive | inactive | inactive | – | inactive | inactive | inactive | inactive | inactive | inactive | inactive | inactive | inactive | – | inactive | inactive | – | inactive | inactive | inactive
C=CC(=O)OCC(C)C | inactive | inactive | inactive | – | inactive | inactive | – | inactive | inactive | inactive | inactive | inactive | inactive | inactive | inactive | inactive | inactive | inactive | – | –
CC(Cl)Cl | inactive | inactive | inactive | – | inactive | inactive | inactive | inactive | inactive | inactive | inactive | inactive | inactive | – | inactive | inactive | inactive | inactive | inactive | –
II | inactive | inactive | inactive | – | inactive | inactive | inactive | inactive | inactive | inactive | inactive | inactive | inactive | inactive | inactive | inactive | inactive | inactive | – | –
O=NN1CCNCC1 | inactive | inactive | inactive | inactive | inactive | – | – | inactive | inactive | – | inactive | inactive | – | – | inactive | inactive | inactive | inactive | – | –
S=C=NCc1ccccc1 | inactive | inactive | inactive | – | – | – | – | inactive | inactive | inactive | – | inactive | – | 24.6 µM (active) | – | – | inactive | inactive | – | –
C[C@H]1CNCCc2ccc(Cl)cc21 | inactive | inactive | inactive | – | inactive | inactive | inactive | inactive | inactive | inactive | inactive | inactive | – | – | inactive | inactive | inactive | – | inactive | inactive
COCCOCCO | inactive | inactive | inactive | – | inactive | inactive | inactive | inactive | inactive | – | – | – | – | – | – | – | – | – | – | –
O=C(C(Cl)(Cl)Cl)C(Cl)(Cl)Cl | inactive | inactive | inactive | – | – | inactive | inactive | inactive | inactive | inactive | inactive | inactive | – | inactive | inactive | inactive | inactive | inactive | inactive | –
CCOc1ccc(C(C)(C)COCc2cccc(Oc3ccccc3)c2)cc1 | inactive | inactive | inactive | – | inactive | inactive | inactive | inactive | inactive | inactive | inactive | inactive | – | – | inactive | inactive | – | inactive | inactive | inactive

— PubChem BioAssay (Tox21)
